Sampled rows, rich in hits. Any-hit rate of the full collection: about 3.4%.
TEAD-YAP inh: TEAD-YAP interaction inhibition. HEK-TIYL cells, TEAD-Gal4/YAP UAS-luciferase luminescence. inhibition, % at 9.12 µM. 1.4% of 640,000 active. AID 1259422; in the data active = inhibition above about 32%;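 note: 0% = median of test compound wells and 100% = reference inhibitor wells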
MITF inh: blocks human microphthalmia-associated transcription factor. AlphaScreen MITF homodimerization, bead proximity signal. inhibition, % at 2.6 µM. 0.91% of 650,000 active; in the data active = inhibition above about 50%;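 note: 0% = vehicle wells with protein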
Target sequence (O75030 whole entry, looked up): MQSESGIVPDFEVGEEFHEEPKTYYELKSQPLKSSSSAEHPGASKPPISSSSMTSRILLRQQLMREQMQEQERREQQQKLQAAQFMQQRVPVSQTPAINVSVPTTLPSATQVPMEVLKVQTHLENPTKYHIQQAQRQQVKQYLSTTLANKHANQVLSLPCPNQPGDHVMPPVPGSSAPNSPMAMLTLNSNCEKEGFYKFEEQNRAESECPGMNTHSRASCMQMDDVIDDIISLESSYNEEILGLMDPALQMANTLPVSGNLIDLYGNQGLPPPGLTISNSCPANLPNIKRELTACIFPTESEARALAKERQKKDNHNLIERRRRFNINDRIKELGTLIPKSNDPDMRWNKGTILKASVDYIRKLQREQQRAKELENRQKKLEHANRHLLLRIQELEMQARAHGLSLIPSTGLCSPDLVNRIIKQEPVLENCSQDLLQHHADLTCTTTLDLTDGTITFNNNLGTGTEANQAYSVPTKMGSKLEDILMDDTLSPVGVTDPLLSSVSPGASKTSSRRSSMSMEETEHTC
FBW7 activator: activators of human E3 ligase FBW7. AlphaScreen FBW7–phospho-cyclin E peptide binding, activator screen. 0.13% of 650,000 active. Q969H0. normalized activity (activation), % at 26.1 µM. AID 1259310; in the data active = normalized activity above about 1.9%;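 note: purified mutant Fbw7 with reduced substrate affinity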
GPR151 ag: activates the human receptor GPR151. Q8TDV0. AID 1508602. 1% of 650,000 active. activation, % at 11.2 µM. PathHunter beta-arrestin GPR151 cells, luminescence; in the data active = activation above about 4.9%;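 note: 0% = median of compound wells and 100% = cells with positive control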
* marks the source's active call; other numbers are inactive results.

SMILES | TEAD-YAP inh | MITF inh | FBW7 activator | GPR151 ag
Cc1ccc(Cn2c(C(=O)O)c(CNCc3cccs3)c3ccccc32)cc1 | 14 | 9 | 0 | 1
CNC(=O)c1ccsc1NC(=O)c1ccc(-c2ccccc2)cc1 | -28 | -5 | 0 | -3
Cc1c(C(=O)C(=O)N2CC=C(c3ccccc3)CC2)c2ccccc2n1C | 52* | -2 | 0 | -2
COc1ccc(N2CCN(C(C)CC(=O)O)CC2)cc1 (stereo not drawn) | -7 | 72* | 0 | 0
O=C(Cn1cnc2ccccc21)Nc1ccc(SC(F)F)cc1 | 34* | 7 | 0 | 1
CC1CCCC(NC(=O)C2N(Cc3ccc(Cl)cc3)C(=O)C3C(C(=O)Nc4ccc(Cl)cc4)C4C=CC32O4)C1C (stereo not drawn) | -3 | 4 | 0 | 0
Cc1ccccc1CSc1ncccc1C(=O)N1CCC(Cc2ccccc2)CC1 | 7 | 15 | 0 | -1
Cc1ccnc(NC(c2ccccc2C)c2ccc3cccnc3c2O)c1 (stereo not drawn) | 90* | 17 | 0 | 0
Oc1cc2c(cc1O)C1c3ccc(O)c(O)c3OCC1(O)C2 (stereo not drawn) | 21 | 116* | 0 | -2
COc1cc(C2C=C(c3ccc(Cl)cc3)Nc3nnnn32)cc(OC)c1OC (stereo not drawn) | 55* | 23 | 1 | -1
Nc1ccc(-c2ccc(-c3ccc(N)cc3)cc2)cc1 | 74* | 11 | 43* | -1
CCOc1ccc(S(=O)(=O)Nc2cc(C(=O)OC)ccc2C)cc1 | 55* | 1 | 0 | 0
COc1ccccc1NC(=O)CSc1nnc(CNC(=O)c2ccc(C)cc2)n1C | 9 | -16 | 0 | 1
CCn1c(C)nc2cc(C(=O)N/N=C/c3ccc(O)c(O)c3O)ccc21 | -2 | 75* | -1 | -2
Cc1ccc(C)c(OCC(=O)N/N=C\c2ccccc2F)c1 | -10 | -8 | 0 | 0
C/C(=N/NC(=O)c1cc(O)c(O)c(O)c1)c1ccc(F)cc1 | 4 | 59* | 0 | 0
O=C(Nc1ccc(-c2cn[nH]n2)cc1)C1COc2ccc(Cl)cc2C1 (stereo not drawn) | 28 | 0 | 0 | -2
O=C(CSc1nc2ccccc2c(=O)n1CCN1CCCC1)NC1CCCC1 | 5 | 1 | 0 | 1
CC(=O)n1cc(/C=C2/N=C(c3ccccc3)OC2=O)c2ccccc21 | 5 | -9 | 0 | 0
CN(C)c1ccc(CN2CCN(Cc3ccc4c(c3)OCO4)CC2)cc1 | -5 | 53* | 0 | -1
Cc1cc(CNC(=O)c2cccc(OC3CCN(C4CCN(C)CC4)CC3)c2)on1 | -5 | -6 | 0 | 0
COc1ccc2nc(C)cc(Nc3ccccc3OC)c2c1 | 17 | 19 | 1 | -1
COc1ccc(/C=C(\C#N)c2c(C#N)c(N)nc(N3CCCCC3)c2C#N)cc1 | -1 | -3 | 0 | 0
O=C(O)CCCC(=O)Nc1ccc(OC(F)(F)F)cc1 | 1 | 6 | 0 | 0
COC(=O)c1cc(C)sc1NC(=S)NNC(=O)c1c[nH]c2ccccc12 | -26 | 20 | 0 | -1
SMILES | TEAD-YAP inh | MITF inh | FBW7 activator | GPR151 ag
CCN(CC)c1ccc(/C=N/Nc2nn[nH]n2)c(O)c1 | -3 | -12 | 0 | 0
CCCN(CCC)c1nc(N)ncc1[N+](=O)[O-] | 59* | 5 | 0 | -1
COc1ccc(NC(=O)c2ccccc2S(C)(=O)=O)cc1Cl | -4 | 7 | 0 | -1
Nc1ncnc(N2CCCCC2)c1[N+](=O)[O-] | 37* | -1 | 0 | -1
O=C(COc1ccc(Br)cc1)Nc1ccccn1 | 62* | -7 | 0 | 0
CC1(C)Cc2ccccc2C2=C(C(=O)N3CCCCCC3)C(=O)C(=O)N21 | 8 | 12 | 0 | 1
CCn1nc(-c2cccc(Cl)c2)nc2c(=O)n(C)c(=O)nc1-2 | -52 | -12 | 0 | -9
Cc1cc2c(cc1C)CN(c1cccc(C(=O)O)c1)C2 | 34* | 9 | 0 | -1
CCN1/C(=C/c2ccc3ccccc3[n+]2CC)C=Cc2ccccc21 | 88* | 20 | 0 | 4
CCOC(=O)c1c(NC(=O)CSc2ccccc2N)sc(C(C)=O)c1C | 4 | -4 | 0 | 0
Cc1cccc(NC(=O)/C=C/C(=O)O)c1 | -12 | 8 | 0 | 2
CC1=NN(c2ccc(Cl)cc2)C(=O)/C1=C/N(C)C | 3 | 11 | 0 | -2
CN(C)CCN(C)Cc1ccc2c(c1)OCO2 | 9 | 13 | 0 | 0
O=C(NCC1CCC2(CCN(Cc3cc4ccccc4s3)CC2)O1)c1cccnc1 (stereo not drawn) | 1 | 4 | 0 | 2
O=C(NCc1ccccc1)C(c1ccccc1)N(Cc1cccs1)C(=O)c1cnccn1 (stereo not drawn) | 34* | 3 | 0 | -1
CCC(C)NS(=O)(=O)c1ccc(Cc2ccc(S(=O)(=O)NC(C)CC)cc2)cc1 (stereo not drawn) | 34* | 6 | 0 | 1
Cc1ccc(S(=O)(=O)N(C)C)cc1NC(=O)CCCSc1nc2ccccc2s1 | -22 | 3 | 0 | 1
COc1ccc(Cl)cc1NC(=O)C(=O)NCc1ccccn1 | -3 | 15 | 0 | 1
COc1ccc(N2CCN(C(=O)c3sc4nc5ccc(OC)cc5cc4c3N)CC2)cc1 | -3 | 70* | 0 | 0
CC(C)Oc1ccccc1/C=C(\C#N)C(=O)NCCc1ccccc1 | 50* | -3 | 0 | 4
Cc1ccc(NC(=O)/C(Cl)=C\c2ccccc2)cc1 | 65* | 14 | 1 | -4
CCOc1ccc(NC(=O)c2oc3ccccc3c2NC(=O)c2ccco2)cc1 | 5 | 1 | 2.6* | 0
CCOc1cc(C#N)c(NC(=O)c2cccnc2)cc1OCC | 55* | -1 | 0 | 1
CCOc1ccccc1NC(=O)c1cn(-c2ccc(OC)cc2)c(=O)c2ccccc12 | -4 | 7 | 0 | -1
O=C1CCCN1CCn1cnc2c(NCc3nc4ccccc4[nH]3)nc(Nc3ccc(-n4ccnc4)cc3)nc21 | 39* | 4 | 0 | 1
SMILES | TEAD-YAP inh | MITF inh | FBW7 activator | GPR151 ag
COC(=O)C(=NNc1ccc2c(c1)OCCO2)C(=O)OC | 80* | -1 | 1 | -2
O=C(O)c1ccccc1C(=O)n1c(Cc2ccccc2)nc2ccccc21 | 2 | 4 | 0 | 1
Cc1cccc(NC(=S)N(Cc2ccccc2)Cc2cccs2)c1 | -11 | 11 | 0 | 1
CCOc1ccccc1NC(=O)C(C)Oc1ccccc1 (stereo not drawn) | -1 | -13 | 0 | 0
O=C1C2C3C=CC(C4CC34)C2C(=O)N1c1ccccc1[N+](=O)[O-] (stereo not drawn) | 6 | 11 | 0 | -1
CCOc1ccc2nc(SCC(=O)NC3CCCCC3)sc2c1 | 12 | 6 | 0 | 0
Cc1nc(C)c(CN2CCC(C(=O)Nc3ccc(Oc4cccnc4)cc3)CC2)nc1C | 13 | 7 | 0 | 0
